Screens (PubChem BioAssay)
Sampled rows, rich in hits. Any-hit rate of the full collection: about 3.9%.
SARS 3CLpro inh: SARS-CoV 3CLpro protease inhibitors, primary screen, biochemical, quenched FRET | recombinant SARS-CoV 3CLpro, quenched FRET peptide cleavage | inhibition, % at 6 µM | 290,000 compounds, 0.14% hits | AID 1706, 2009; in the data active = inhibition above about 12%
BoNT-F LC inh: BoNT/F light chain protease inhibitors, primary screen, biochemical, flow cytometry, MLPCN library | Multiplex microsphere protease cleavage assay | inhibition, % at 10 µM | 360,000 compounds, 0.22% hits | AID 588497, 2011; in the data active = inhibition above about 35%, passing the limit was not always enough; inconclusive = no clear call, values can overlap the other calls; also: plate controls were buffer without enzyme for full effect and enzyme alone for no effect
BoNT A protease: BoNT/A light chain protease inhibitors, primary screen, biochemical, flow cytometry, MLPCN library; Botulinum neurotoxin type A light chain protease (Clostridium botulinum A str. ATCC 3502); multiplex microsphere protease substrate cleavage; inhibition, % at 10 µM; 360,000 compounds, 0.17% hits; AID 588499, 2011; also: plate controls were buffer without enzyme for full effect and enzyme alone for no effect
VHR inh abs: VHR1 phosphatase inhibitors, primary screen, biochemical, absorbance, uHTS. Dual specificity protein phosphatase 3 (Homo sapiens), P51452. recombinant VHR phosphatase, pNPP absorbance. inhibition, % at 13.3 µM. 290,000 compounds, 0.52% hits; in the data active = inhibition above about 50%
Target sequence (P51452 whole entry, looked up): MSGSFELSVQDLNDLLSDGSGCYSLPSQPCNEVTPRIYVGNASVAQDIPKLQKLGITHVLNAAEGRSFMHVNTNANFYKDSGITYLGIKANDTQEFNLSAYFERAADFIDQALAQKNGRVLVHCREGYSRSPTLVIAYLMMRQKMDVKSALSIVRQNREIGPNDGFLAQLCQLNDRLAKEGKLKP
Anthrax LF inh2: Bacillus anthracis LF protease inhibitors, primary screen, biochemical, multiplex microsphere, MLPCN library. inhibition, % at 10 µM. Lethal factor (Bacillus anthracis), P15917. AID 588501, 2011. multiplex microsphere protease cleavage assay. 360,000 compounds, 0.12% hits; also: plate controls were buffer without enzyme for full effect and enzyme alone for no effect
Autofluor counter: compound fluorescence in toxin protease inhibitor counterscreen | compound autofluorescence counterscreen, microsphere flow cytometry; hits give high values | fluorescence intensity (no concentration beside the values) | 360,000 compounds, 3.1% hits | AID 624483; in the data active = fluorescence intensity above about 16000; inconclusive = no clear call, values can overlap the other calls
Active calls of the source: *; u = inconclusive; x = no result given. Rule as the data show it, unless noted: active = inhibition above about 30%; inconclusive = no clear call, values can overlap the other calls; inactive = below that.

SMILES	SARS 3CLpro inh	BoNT-F LC inh	BoNT A protease	VHR inh abs	Anthrax LF inh2	Autofluor counter
O=C(c1ccc(COc2ccccc2[N+](=O)[O-])o1)N1CCCCC1	-2	-1	0	6	-1	19870*
Cc1ccc(NC(=O)Nc2ncnc3nc[nH]c23)cc1	-4	-5	0	13	8	5107
O=C(CCCc1nc(-c2ccccc2)no1)Nc1cccnc1	-1	-6	-1	17	2	4183
Cc1cc(C(=O)Nc2nnc(C(F)(F)F)s2)cs1	2	-3	-1	-3	-6	4653
CCC1(C)Cc2c(sc3c2c(=O)n(C)c2nnc(SCC(=O)c4ccccc4)n32)CO1 (stereo not drawn)	7	11	5	x	2	20408*
COc1ccc(C2C3=C(CCCC3=O)Nc3c(-c4ccccc4)c(C)nn32)cc1 (stereo not drawn)	0	-4	-1	28	1	22999*
COc1cc(-c2nnc(-c3cccnc3)o2)cc(OC)c1OC	6	-3	-1	7	0	7290
C=CCNc1nc(-c2ccccc2)nc(-n2ccnc2)n1	3	8	5	20	0	18305*
CCCCn1c(N)c(N(CCOC)C(=O)c2cccc(S(=O)(=O)N(C)c3ccc(C)cc3)c2)c(=O)[nH]c1=O	x	13	-1	x	1	5057
O=C(Cc1ccc(Cl)cc1)NCCCn1ccnc1	5	-14	5	-2	0	10235
CCOc1cc(C(=O)OCC(=O)c2c(N)n(C)c(=O)n(C)c2=O)cc(OCC)c1OCC	-5	2	1	-10	2	22161*
Cc1cccc([N+](=O)[O-])c1NC(=O)CSc1nnc2ccccn12	x	-6	-6	x	0	4657
Cc1ccc(Oc2coc3cc(OC(=O)c4cccs4)ccc3c2=O)cc1	-5	-4	1	35	-2	16461*
Cc1ccc(N(CC(=O)NCc2ccco2)C(=O)CCC(=O)Nc2ccccn2)c(C)c1	2	9	-1	12	-1	5568
CCOC(=O)Cc1c[nH]c2ccccc12	-2	-4	-1	8	0	8022
CC1CCN(C2CCN(S(=O)(=O)c3ccc(F)cc3)CC2)CC1	-5	8	3	17	-3	9245
CCOC(=O)C1CCN(C(=O)c2sc3nc(C)nc(N4CCC(C)CC4)c3c2C)CC1	-2	-4	-3	18	-1	21764*
Cc1c(Cl)cccc1Nc1nc(N)nc(CSCCO)n1	-8	-19	0	-13	0	2729
OC(CSc1ccccc1Cl)CN1CCN(c2ccccc2F)CC1 (stereo not drawn)	1	-7	-1	5	-4	10127
Cc1c(-c2nc(N)nc(Nc3ccccc3F)n2)oc2ccccc12	7	-3	-3	40	-4	24893*
CN(C)C(CNC(=O)C1CCN(S(=O)(=O)c2ccccc2C(F)(F)F)CC1)Cc1ccccc1 (stereo not drawn)	x	5	2	x	-1	4927
O=C(Nc1cccc(Cl)c1)C1CCCN(S(=O)(=O)c2ccc(F)cc2)C1 (stereo not drawn)	3	-4	0	24	0	20734*
Cn1c(=O)[nH]c(=O)c2c1nc(N)n2Cc1ccccc1	-2	5	-3	52*	0	3843
O=C(CSc1ncnc2nc[nH]c12)c1ccc2ccccc2c1	-2	-4	0	1	-3	2541
COC(=O)c1ccc(-c2n[nH]c(=O)c3ccccc23)cc1	0	2	u	-5	-1	19671*
SMILES	SARS 3CLpro inh	BoNT-F LC inh	BoNT A protease	VHR inh abs	Anthrax LF inh2	Autofluor counter
COc1ccccc1N=c1scc(-c2ccc3c(c2)NC(=O)CO3)n1CC1CCCO1 (stereo not drawn)	-1	-12	-1	36	-1	3192
Cc1ccnc(NC(=O)c2ccc(COc3c(F)c(F)cc(F)c3F)o2)c1	-6	u	0	58*	-5	3832
Cc1c(Cl)cccc1Nc1nc(N)nc(CSc2ncccn2)n1	2	-1	0	19	-2	20532*
COC(=O)NC1CCS(=O)(=O)C1 (stereo not drawn)	-5	-7	u	13	-4	17672*
COc1ccc(/C=C/C=N/NC(=O)COc2ccc(OC)cc2)cc1	-2	-7	0	-8	0	2165
Cc1ccc(CNC(=O)c2ccccc2NC(=O)CN2CCN(C)CC2)cc1	-3	-10	-2	56*	-4	3163
CC(=O)NCCNC(=O)c1ccc(CSc2nc3ccccc3s2)cc1	-1	-4	1	60*	-4	5681
CCc1c(C)nc(N)nc1N1N=C1SCC(=O)OC	-1	-7	0	18	-2	4523
Cc1ccc(Nc2nnc(SCC(=O)Nc3ccc(S(=O)(=O)N4CCOCC4)cc3)s2)cc1	1	-3	-1	10	-3	22187*
CCN(CC)S(=O)(=O)c1ccc(Cl)c(NC(C)=O)c1	-5	0	-1	33	-5	3959
Cc1nc(NCc2ccco2)[nH]c(=O)c1CCC(C)C	3	5	3	10	1	21901*
CC(C)C(=O)Nc1ccc2c(c1)nc(CCN1CCN(C)CC1)n2C	0	-5	-2	-6	-2	24142*
COc1cccc(C(=O)N2CCN(S(C)(=O)=O)CC2)c1	-3	0	-1	18	-5	23027*
CCC[C@H]1CN(c2ccc(Br)cc2)C(=O)[C@@H]1CC(=O)Nc1ccc(OC)cc1	x	-8	-1	x	-5	4376
COc1ccc(-c2csc(C(NC(C)=O)c3cccc(F)c3)n2)cc1 (stereo not drawn)	x	-2	0	x	-6	2889
CCn1c(COc2ccc(C)cc2)nnc1SCc1nc2ccccc2[nH]1	-6	-1	-1	24	-6	19776*
Cc1cc(C)c(OCCCCNCc2ccccc2)c(Cl)c1	-4	-21	u	18	-3	21662*
Cc1c(NC(=O)c2n[nH]c(=O)c3ccccc23)c(=O)n(-c2ccccc2)n1C	-1	4	3	5	-4	21768*
C/C(=N\NC(=O)C(C)Sc1ccccc1)c1ccc([N+](=O)[O-])cc1 (stereo not drawn)	-6	8	0	15	-12	3135
COc1cccc(NC(=O)c2cc(-c3cccnc3)nc3c(Cl)cccc23)c1	5	1	2	4	-2	15951
Cc1ccc(C2C(=O)N(C3CCCC3)CC(=O)N2C2CCCCC2)cc1 (stereo not drawn)	-1	0	2	24	-4	18594*
Cc1cc(C)nc(OC(C(=O)O)C(OCC(C)C)(c2ccccc2)c2ccccc2)n1 (stereo not drawn)	4	-35	1	-4	-5	3577
